# Test results published in PubChem BioAssay (NCATS).
# Where “and” joins values, the source holds several entries; their conditions need not be identical. Equal values may be shown once. Results filed as inconclusive are left out. Calls of active or inactive are those of the source. Unless noted, the call rests on the fitted dose curve; in most records, active means well fitted curve in the direction sought with a large enough effect; inconclusive means small, poorly fitted or top-dose-only effect, or another doubt; inactive means no such curve, though single readings can be large; an effect the other way counts as inactive or inconclusive.
# Assays:
# [1] = qHTS to identify inhibitors of the type 1 interferon - major histocompatibility complex class I in skeletal muscle: primary screen against the NCATS Mechanism Interrogation Plate v5.0 (MIPE) Libary (AID 1347411); details: iHSKM cells + IFN-b, HiBiT-tagged MHC-I luminescence, 24 h; series mostly up to 45.8 µM; further: nearly all actives have a fitted effect of over 65% in size
# How it was run: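 HLA-B HiBit myoblasts, dexamethasone-free medium + 4 ng/ml IFN-b, 24 h compound, 11-pt 1:3 from 46 uM final. Readout: Nano-Glo HiBiT lytic luminescence after 10 min lysis, RT.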
# [2] = Primary qHTS for inhibitors of nuclear receptor binding SET domain protein 2 (NSD2) in an isogenic RCH-ACV NSD2 p.E1099K mutant (9B) (AID 1645876); details: RCH-ACV NSD2 E1099K (9B) viability, CellTiter-Glo, 72 h; series mostly up to 44.9 µM; further: nearly all actives have a fitted effect of over 70% in size
# [3] = Primary qHTS for inhibitors of nuclear receptor binding SET domain protein 2 (NSD2) in an RCH-ACV wild type WT cells (2C) (AID 1645877); details: RCH-ACV (leukaemia line) NSD2 WT (2C) viability, CellTiter-Glo, 72 h; series mostly up to 44.9 µM; further: nearly all actives have a fitted effect of over 70% in size
# [4] = target: Glutathione peroxidase 1 (Homo sapiens) (UniProt P07203); experiment: Primary qHTS Assay for Inhibitors of Recombinant Selenoprotein Glutathione Peroxidase 1 (GPX1) (AID 1845191); details: recombinant GPX1, GR-coupled NADPH fluorescence, 15 min; series mostly up to 48.8 µM; further: nearly all actives have a fitted effect of over 65% in size
# How it was run: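 NADPH consumption tracked by fluorescence at 340/450 nm between t=0 and t=15 min, room temperature. Final mix: 10 nM GPX1, 100 nM glutathione reductase, 1 mM GSH, 0.5 mM NADPH, 0.5 mM cumene hydroperoxide, 0.01% BSA; 30 min compound–enzyme preincubation.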
# [5] = qHTS drug screen for cell cycle checkpoint inhibitors in PARPi-resistant BRCA-mutant ovarian cancer cell lines. (AID 1963452; calls by dose curve); details: PEO1/OlaR viability, CellTiter-Glo luminescence, 96 h; for Z-AUC: stronger effect = lower value
# How it was run: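 PEO1, PEO4 and PEO1/OlaR ovarian cancer cells, 600 per well, exposed 96 h at 37C to a dilution series. Viability read by CellTiter-Glo luminescence, normalized to DMSO and empty wells; activity summarized as Z-AUC.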
# [6] = target: Phospholipid hydroperoxide glutathione peroxidase GPX4 (Homo sapiens) (UniProt P36969); experiment: Primary qHTS Assay for Inhibitors of Recombinant Selenoprotein Glutathione Peroxidase 4 (GPX4) (AID 1845192); details: recombinant GPX4, GR-coupled NADPH fluorescence, 15 min; series mostly up to 50 µM; further: nearly all actives have a fitted effect of over 65% in size
# How it was run: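 NADPH consumption followed by fluorescence at 340/450 nm, t=0 and after 15 min at room temperature. Reaction started with cumene hydroperoxide (0.5 mM final) after 30 min compound–GPX4 preincubation; final 200 nM GPX4, 100 nM GR, 1 mM GSH, 0.5 mM NADPH.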
# [7] = measured here: PEO1 parental Z-AUC
# Potency means the concentration at half of the fitted maximal effect.
# Sequence of Phospholipid hydroperoxide glutathione peroxidase GPX4 (Homo sapiens) (P36969 whole entry, looked up): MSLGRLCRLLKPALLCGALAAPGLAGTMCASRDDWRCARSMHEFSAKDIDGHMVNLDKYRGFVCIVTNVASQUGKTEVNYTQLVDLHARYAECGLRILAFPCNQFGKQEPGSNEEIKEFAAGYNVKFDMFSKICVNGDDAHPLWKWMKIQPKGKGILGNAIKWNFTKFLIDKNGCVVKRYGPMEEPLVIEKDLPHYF
# Sequence of Glutathione peroxidase 1 (Homo sapiens) (P07203 whole entry, looked up): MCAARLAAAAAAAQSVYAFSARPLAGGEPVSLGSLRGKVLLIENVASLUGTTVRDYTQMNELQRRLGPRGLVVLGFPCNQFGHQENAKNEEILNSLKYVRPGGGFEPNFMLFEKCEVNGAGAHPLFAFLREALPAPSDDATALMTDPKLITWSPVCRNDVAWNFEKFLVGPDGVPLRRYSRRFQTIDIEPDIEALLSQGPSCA
SMILES,Potency [1],Potency [2],Potency [3],Potency [4],Z-AUC [5],"Z-AUC [5, 7]",Z-AUC ([5]; measured here: PEO4 Z-AUC),Potency [6],Potency [5]
COC1=C(OC)C(=O)C(C/C=C(\C)CC/C=C(\C)CC/C=C(\C)CC/C=C(/C)CC/C=C(\C)CC/C=C(\C)CC/C=C(\C)CC/C=C(\C)CC/C=C(\C)CCC=C(C)C)=C(C)C1=O,inactive,inactive,inactive,,,,,,
CC(=O)O/N=C1\C(=O)N(Cc2cc(Cl)ccc2Cl)c2ccc(Cl)cc21,14.7 µM (active),5.9 µM (active),4.17 µM (active),inactive,1.65 (inactive),1.54,1.73,,
Cn1cc(/C=C/C(=O)c2cccc(F)c2)cc1/C=C/C(=O)NO,inactive,14.8 µM (active),18.6 µM (active),inactive,0.818 (inactive),0.213,0.291,,
O=c1[nH]nc2c3c(cccc13)NC(CN1Cc3ccccc3C1)=N2,inactive,20.9 µM (active),18.6 µM (active),inactive,-0.263 (inactive),-0.113,-0.251,inactive,
CC(=NNC(=O)c1cccc(S(=O)(=O)N2CCOCC2)c1)c1cc(Cl)ccc1O,inactive,2.09 µM (active),1.48 µM (active),,,,,,
COC[C@@H](c1ccc(C(F)(F)F)cc1)N1CCN(C2(C)CCN(C(=O)c3c(C)ncnc3C)CC2)C[C@@H]1C,inactive,inactive,inactive,inactive,1.18 (inactive),1.03,0.78,inactive,
Cc1ccc(-c2ccc(C)cn2)nc1,inactive,inactive,inactive,inactive,1.52 (inactive),0.85,1.74,inactive,
CN(Cc1ccccc1)C(=O)c1ccc(S(=O)(=O)Nc2ccccc2)cc1,inactive,,,inactive,-0.829 (inactive),-0.00385,0.744,inactive,
COc1ccnc2[nH]cc(C(=O)C(=O)N3CCN(C(=O)c4ccccc4)C[C@H]3C)c12,inactive,inactive,inactive,,1.3 (inactive),1.05,1.31,inactive,
CC(/C=C1\SC(=S)N(CC(=O)O)C1=O)=C\c1ccccc1,inactive,inactive,inactive,7.28 µM (active) and 3.21 µM (active),1.25 (inactive),1.33,1.77,12.8 µM (active) and 12.6 µM (active),
C[C@H](CCC(=O)O)[C@H]1CC[C@H]2[C@@H]3[C@@H](O)C[C@@H]4C[C@H](O)CC[C@]4(C)[C@H]3CC[C@]12C,inactive,inactive,inactive,inactive,0.396 (inactive),1.43,1.41,inactive,
Nc1nc(F)nc2c1ncn2C1OC(COP(=O)(O)O)C(O)C1O (centres undefined),inactive,2.95 µM (active),,,,,,,
Clc1cccc(-c2ccc(-c3nnc(CCCc4ccc5cccnc5n4)o3)cc2)c1,inactive,inactive,inactive,inactive,1.61 (inactive),1.52,1.67,inactive,
O=C(/C=C/c1cccnc1)NCCCCC1CCN(C(=O)c2ccccc2)CC1,inactive,0.0019 µM (active),0.0047 µM (active),inactive,,-2.84,-2.61,inactive,0.0436 µM (active)
Cc1c(-c2ccc(-c3ccccc3F)cc2)nc2ccc(F)cc2c1C(=O)O,inactive,0.105 µM (active),0.148 µM (active),inactive,,-1.54,-1.34,inactive,2.75 µM (active)
C[C@]12CCC3[C@@H](CC[C@H]4NC(=O)C=C[C@]34C)[C@@H]1CC[C@@H]2C(=O)Nc1cc(C(F)(F)F)ccc1C(F)(F)F (some centres undefined),inactive,inactive,inactive,inactive,-1.09 (inactive),-1.05,-1.07,inactive,
O=C(O)c1ccc(O)c2ncccc12,inactive,20.9 µM (active),,inactive,1.08 (inactive),0.983,1.08,,
C[C@@H]1CC(=O)Nc2cccc(-c3cnn(C(C)(C)C)c3)c2N1,inactive,6.61 µM (active),5.9 µM (active),inactive,-0.505 (inactive),-0.577,-0.924,,
NC1=N[C@@]2(c3cc(NC(=O)c4ccc(F)cn4)ccc3F)COC[C@H]2CS1,inactive,inactive,inactive,inactive,1.41 (inactive),0.672,0.598,,
C=C1CCC2[C@](C)(CO)C(O)CC[C@]2(C)C1C/C=C1/C(=O)OCC1O (some centres undefined),13.1 µM (active),7.42 µM (active),7.42 µM (active),inactive,0.689 (inactive),-0.31,-0.312,inactive,
Cc1cccc(/C=N/Nc2cc(N3CCOCC3)nc(OCCc3ccccn3)n2)c1,inactive,0.468 µM (active),0.296 µM (active),inactive,0.655 (inactive),0.0151,0.106,,
COc1ccc(-n2cnc3cc(C(=O)N4CCCCC4)ccc32)cc1,inactive,inactive,inactive,inactive,0.871 (inactive),0.696,0.92,,
C[C@H]1CC2[C@@H]3CCC4=CC(=O)C=C[C@]4(C)[C@@]3(F)[C@@H](O)C[C@]2(C)[C@@]1(O)C(=O)CO (some centres undefined),inactive,inactive,0.105 µM (active),inactive,-1.28 (inactive),-0.45,-0.996,,
Cn1cc(/C=C2\C(=O)Nc3cccnc32)c2ccccc21,29.4 µM (active),5.25 µM (active),8.33 µM (active),inactive,1.01 (inactive),0.388,-0.377,inactive,
CN(CCOc1ccc(C[C@H](Nc2ccccc2C(=O)c2ccccc2)C(=O)O)cc1)c1ccccn1,inactive,inactive,inactive,inactive,0.115 (inactive) and 0.904 (inactive),0.442 and 0.488,0.445 and 0.87,,
CC#Cc1cncc(-c2ccc3c(c2)[C@@]2(N=C(C)C(N)=N2)C2(CCC(OC)CC2)C3)c1 (some centres undefined),inactive,inactive,inactive,inactive,1.27 (inactive),0.521,0.345,,
CCN(CC)C(=O)Cc1csc(NS(=O)(=O)c2cccc(Cl)c2C)n1,inactive,inactive,inactive,inactive,0.874 (inactive),0.835,0.952,inactive,
CCO[C@@H]1OC(=O)C[C@@H]1NC(=O)[C@@H]1CCCN2C(=O)CC[C@H](NC(=O)c3nccc4ccccc34)C(=O)N12,inactive,inactive,inactive,inactive,-0.883 (inactive),-0.455,-1.09,inactive,
